# Data from the supplement of paper PMC8728848.
# Many of the other results were omitted from the sample, so the strongest signals are more common in it than they were.
# How the values were obtained:
# Experiment in all cases: glycan array binding signal (z-score within array); higher = stronger binding
# Conditions in all cases: glycan notation: IUPAC condensed, linker removed
# Gal(b1-6)Gal = target: Gal(b1-6)Gal
# Summary of the method: (§1)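 Arrays were curated from the Consortium for Functional Glycomics database, 3228 in total, and kept only where the protein sequence was available. Binding is expressed as a within-array Z-score. This score was averaged across arrays of the same protein sequence at different concentrations or buffers and across linkers, and negative values can be read as non-binding.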
# Gal3S6S(b1-4)GlcNAc = target: Gal3S6S(b1-4)GlcNAc
# Summary of the method: as §1
# Gal3S6S(b1-4)GlcNAc6S = target: Gal3S6S(b1-4)GlcNAc6S
# Summary of the method: as §1
# Gal4S6S(b1-4)GlcNAc = target: Gal4S6S(b1-4)GlcNAc
# Summary of the method: as §1
# Gal6S(b1-4)Glc = target: Gal6S(b1-4)Glc
# Summary of the method: as §1
# [1] = target: GlcA3S(b1-3)Gal(b1-4)GlcNAc(b1-2)Man
# Summary of the method: as §1
# [2] = target: GlcNAc(a1-4)Gal(b1-4)GlcNAc(b1-3)Gal(b1-4)GlcNAc
# Summary of the method: as §1
# [3] = target: GlcNAc(b1-2)[GlcNAc(b1-4)]Man(a1-3)[GlcNAc(b1-2)Man(a1-6)]Man(b1-4)GlcNAc(b1-4)GlcNAc
# Summary of the method: as §1
# [4] = target: GlcNAc(b1-3)Gal(b1-4)GlcNAc(b1-3)Gal(b1-4)GlcNAc(b1-3)Gal(b1-4)GlcNAc(b1-3)Gal(b1-4)GlcNAc(b1-2)[GlcNAc(b1-3)Gal(b1-4)GlcNAc(b1-3)Gal(b1-4)GlcNAc(b1-3)Gal(b1-4)GlcNAc(b1-3)Gal(b1-4)GlcNAc(b1-6)]Man(a1-6)[GlcNAc(b1-3)Gal(b1-4)GlcNAc(b1-3)Gal(b1-4)GlcNAc(b1-3)Gal(b1-4)GlcNAc(b1-3)Gal(b1-4)GlcNAc(b1-2)Man(a1-3)]Man(b1-4)GlcNAc(b1-4)[Fuc(a1-6)]GlcNAc
# Summary of the method: as §1
# [5] = target: GlcNAc(b1-3)[GlcNAc(b1-6)]Gal(b1-4)GlcNAc
# Summary of the method: as §1
# [6] = target: Man(a1-2)Man(a1-2)Man(a1-3)Man
# Summary of the method: as §1
# [7] = target: Man(a1-3)[Man(a1-6)]Man(b1-4)GlcNAc(b1-4)[Fuc(a1-6)]GlcNAc
# Summary of the method: as §1
# [8] = target: Neu5Ac(a2-3)Gal(b1-3)GalNAc(b1-4)[Neu5Ac(a2-3)]Gal(b1-4)Glc
# Summary of the method: as §1
# [9] = target: Neu5Ac(a2-3)Gal(b1-3)GlcNAc(b1-6)GalNAc
# Summary of the method: as §1
# [10] = target: Neu5Ac(a2-3)Gal(b1-3)[Fuc(a1-4)]GlcNAc(b1-3)Gal(b1-4)[Fuc(a1-3)]GlcNAc
# Summary of the method: as §1
# [11] = target: Neu5Ac(a2-3)Gal(b1-3)]Neu5Ac(a2-3)Gal(b1-4)]GlcNAc
# Summary of the method: as §1
# [12] = target: Neu5Ac(a2-3)Gal(b1-4)GlcNAc(b1-2)Man(a1-3)[GlcNAc(b1-4)][Neu5Ac(a2-3)Gal(b1-4)GlcNAc(b1-2)Man(a1-6)]Man(b1-4)GlcNAc(b1-4)GlcNAc
# Summary of the method: as §1
# [13] = target: Neu5Ac(a2-3)Gal(b1-4)GlcNAc(b1-2)Man(a1-3)[Neu5Ac(a2-3)Gal(b1-4)GlcNAc(b1-2)Man(a1-6)]Man(b1-4)GlcNAc(b1-4)GlcNAc
# Summary of the method: as §1
# [14] = target: Neu5Ac(a2-3)Gal(b1-4)GlcNAc(b1-3)Gal(b1-4)GlcNAc(b1-3)Gal(b1-4)GlcNAc(b1-2)Man(a1-3)[Neu5Ac(a2-3)Gal(b1-4)GlcNAc(b1-3)Gal(b1-4)GlcNAc(b1-3)Gal(b1-4)GlcNAc(b1-2)Man(a1-6)]GalNAc
# Summary of the method: as §1
# [15] = target: Neu5Ac(a2-3)Gal(b1-4)GlcNAc6S
# Summary of the method: as §1
# [16] = target: Neu5Ac(a2-3)Gal(b1-4)[Fuc(a1-3)]GlcNAc(b1-3)GalNAc
# Summary of the method: as §1
# [17] = target: Neu5Ac(a2-6)Gal(b1-4)GlcNAc(b1-2)Man(a1-6)[Man(a1-3)]Man(b1-4)GlcNAc(b1-4)GlcNAc
# Summary of the method: as §1
# [18] = target: Neu5Ac(a2-6)Gal(b1-4)GlcNAc(b1-2)[Neu5Ac(a2-6)Gal(b1-4)GlcNAc(b1-6)]Man(a1-6)[Neu5Ac(a2-6)Gal(b1-4)GlcNAc(b1-2)Man(a1-3)][GlcNAc(b1-4)]Man(b1-4)GlcNAc(b1-4)GlcNAc
# Summary of the method: as §1
# [19] = target: Neu5Ac(a2-6)Gal(b1-4)GlcNAc(b1-3)Gal(b1-4)GlcNAc(b1-3)Gal(b1-4)GlcNAc(b1-2)Man(a1-3)[Neu5Ac(a2-6)Gal(b1-4)GlcNAc(b1-3)Gal(b1-4)GlcNAc(b1-3)Gal(b1-4)GlcNAc(b1-2)Man(a1-6)]GalNAc
# Summary of the method: as §1
# Neu5Ac(a2-6)GalNAc = target: Neu5Ac(a2-6)GalNAc
# Summary of the method: as §1
# [20] = target: Neu5Ac(a2-8)Neu5Ac(a2-3)[GalNAc(b1-4)]Gal(b1-4)Glc
# Summary of the method: as §1
# [21] = target: Neu5Gc(a2-3)Gal(b1-4)GlcNAc
# Summary of the method: as §1
# [22] = target: Neu5Gc(a2-3)Gal(b1-4)[Fuc(a1-3)]GlcNAc
# Summary of the method: as §1
# [23] = target: Neu5Gc(b2-6)Gal(b1-4)GlcNAc
# Summary of the method: as §1
binder,measurement,setting,value
"MtEccB1 (Mycobacterium tuberculosis H37Rv), O69734 (protein) MGLRLTTKVQVSGWRFLLRRLEHAIVRRDTRMFDDPLQFYSRSIALGIVVAVLILAGAALLAYFKPQGKLGGTSLFTDRATNQLYVLLSGQLHPVYNLTSARLVLGNPANPATVKSSELSKLPMGQTVGIPGAPYATPVSAGSTSIWTLCDTVARADSTSPVVQTAVIAMPLEIDASIDPLQSHEAVLVSYQGETWIVTTKGRHAIDLTDRALTSSMGIPVTARPTPISEGMFNALPDMGPWQLPPIPAAGAPNSLGLPDDLVIGSVFQIHTDKGPQYYVVLPDGIAQVNATTAAALRATQAHGLVAPPAMVPSLVVRIAERVYPSPLPDEPLKIVSRPQDPALCWSWQRSAGDQSPQSTVLSGRHLPISPSAMNMGIKQIHGTATVYLDGGKFVALQSPDPRYTESMYYIDPQGVRYGVPNAETAKSLGLSSPQNAPWEIVRLLVDGPVLSKDAALLEHDTLPADPSPRKVPAGASGAP",glycan array binding signal (z-score),Gal(b1-6)Gal,-0.836
same,glycan array binding signal (z-score),Gal3S6S(b1-4)GlcNAc,0.192
same,glycan array binding signal (z-score),Gal3S6S(b1-4)GlcNAc6S,3.9
same,glycan array binding signal (z-score),Gal4S6S(b1-4)GlcNAc,3.03
same,glycan array binding signal (z-score),Gal6S(b1-4)Glc,0.586
same,glycan array binding signal (z-score),[1],-1.14
same,glycan array binding signal (z-score),[2],0.812
same,glycan array binding signal (z-score),[3],-0.488
same,glycan array binding signal (z-score),[4],3.92
same,glycan array binding signal (z-score),[5],-0.11
same,glycan array binding signal (z-score),[6],-1.02
same,glycan array binding signal (z-score),[7],0.339
same,glycan array binding signal (z-score),[8],3.37
same,glycan array binding signal (z-score),[9],-0.342
same,glycan array binding signal (z-score),[10],0.263
same,glycan array binding signal (z-score),[11],0.038
same,glycan array binding signal (z-score),[12],4.06
same,glycan array binding signal (z-score),[13],-1.57
same,glycan array binding signal (z-score),[14],2.66
same,glycan array binding signal (z-score),[15],1.54
same,glycan array binding signal (z-score),[16],0.588
same,glycan array binding signal (z-score),[17],0.711
same,glycan array binding signal (z-score),[18],-0.566
same,glycan array binding signal (z-score),[19],2.47
same,glycan array binding signal (z-score),Neu5Ac(a2-6)GalNAc,-0.143
same,glycan array binding signal (z-score),[20],0.156
same,glycan array binding signal (z-score),[21],-0.509
same,glycan array binding signal (z-score),[22],0.844
same,glycan array binding signal (z-score),[23],-0.779
